# KCNH2 3.1 inh: qHTS for Inhibitors of KCHN2 3.1: Mutant qHTS | U2OS KCNH2 3.1, thallium flux FluxOr; hits give low values | Potassium voltage-gated channel subfamily H member 2, brain isoform KCNH2 3.1 (human) | actives 0.95% (n = 340,000) | activity change, % (tested at about 1.8 µM);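 active means maximum activity change below -70%; inconclusive means maximum activity change from -70% to -50%; inactive means maximum activity change above -50%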;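 further: thallium influx rate constant from kinetic fluorescence after stimulation buffer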
#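 Channel expression came from 3.1 mutant virus (1.77 x 10^8 /mL) applied to suspended U2OS cells for 4 h. Flux was tracked with FluxOr dye plus Red40 quencher, and kinetic rate constants normalized to controls.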
# Giardia killer: Small Molecules that selectively kill Giardia lamblia: qHTS | Giardia lamblia trophozoite viability | actives 0.15% (n = 340,000) | AID 540267, 2011 | activity change, % at 7.66 µM, hits read low; in the data active means activity change below about -80%; inconclusive means between about -30% and that limit;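 further: parasites exposed to compound for two days anaerobically before the ATP read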
#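 Luminescence from cellular ATP indicates surviving trophozoites (100 cells/well) following 48 hrs anaerobic compound treatment at 37 deg C; signal develops 15-30 min at room temperature.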
# Coupling enz: qHTS Assay for Inhibitors of Fructose-1,6-bisphosphate Aldolase from Giardia Lamblia: Coupling assay counterscreen | coupling enzyme system counterscreen, AmpLite Red fluorescence | activity change, negative = inhibition, % at 58.2 µM, hits read low | actives 0.67% (n = 290,000); in the data active means activity change below about -30%
#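 Coupling enzymes only (glyceraldehyde-3-phosphate) + compound, at 57.5 uM final, 10 min RT; add substrate/coupling/AmpLite Red mix, 20 min RT; fluorescence ex 525/em 598 nm. Actives flag coupling-system interference.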
# KCNH2 WT inh: qHTS for Inhibitors of KCHN2 3.1: Wildtype qHTS; U2OS, BacMam KCNH2, thallium flux FluxOr; hits give low values; Voltage-gated inwardly rectifying potassium channel KCNH2 (Homo sapiens), Q12809; actives 0.37% (n = 340,000); activity change, % at 1.84 µM;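 active means maximum activity change below -70%; inconclusive means maximum activity change between -70% and -50%; inactive means maximum activity change above -50%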
#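 U2OS cells were transduced with wild-type KCNH2 virus (2.03 x 10^8 / mL) for 4 h at room temperature, then cultured overnight at 37 C. Thallium flux was read with FluxOr dye. Rate constants were normalized to DMSO controls.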
# USP1-UAF1 inh: Inhibitors of USP1/UAF1: Primary Screen | Ubiquitin carboxyl-terminal hydrolase 1 (Homo sapiens), O94782 | recombinant USP1/UAF1, Ub-Rhodamine cleavage fluorescence | Potency, µM (highest dose often 57.1 µM), without a hit: top-dose activity change, negative = inhibition, most hits filed as inhibitors | actives 0.23% (n = 390,000); active means well fitted inhibition curve with a large enough effect; inconclusive means small, poorly fitted or top-dose-only effect; inactive means no such curve, though single readings can be large or run the other way; further: potency means the concentration at half of the fitted maximal effect; nearly all actives have a fitted effect of over 60% in size
#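 USP1/UAF1 complex (1 nM) preincubated 15 min at room temperature with compound, then Ub-Rho substrate (150 nM final) added. Kinetic fluorescence at 480/540 nm over 6 reads at 60 s intervals; 50 mM HEPES pH 7.8, 0.5 mM EDTA, 0.1 mg/ml BSA, 1 mM TCEP, 0.01% Tween-20.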
# Numbers without * were called inactive; ? = inconclusive; / = no result given. This is a sample that favours compounds with a hit; in the whole collection about 1.7% have one here. On the % scale 0 is the no-effect control and ±100 the full control effect.
SMILES,KCNH2 3.1 inh,Giardia killer,Coupling enz,KCNH2 WT inh,USP1-UAF1 inh
COc1ccc2c(C)cc(N3CCN(c4ccc(F)cc4)CC3)nc2c1,-91*,4,-2,-35,?
CCOc1ccc(NC(=O)c2ccccn2)cc1,17,-93*,0,30,-5%
Cc1c[nH]c2cccc(OCC(O)CNC(C)(C)C)c12 (configuration not stated),5,1,-35*,-12,-3%
O=C(CCc1ccccc1)NNC(=O)COc1ccccc1,-100*,1,2,7,-11%
CN1C[C@@H]2C(c3ccc(C(F)(F)F)cc3)C3(c4ccc(C#N)cc4)CC2(C3)[C@H]1c1ccccc1 (some centres not stated),-92*,-11,-6,-102*,-4%
CN(Cc1cn(C)nc1-c1ccc(Oc2ccccc2)cc1)Cc1cnc2ccccn12,-32,23,-6,2,-20%
Cc1ccc(NC(=O)CSc2nc3ccc(Br)cc3[nH]2)c(C)c1,/,/,/,/,-17%
COC(=O)CCCCCn1c(-c2ccccc2)cn2c3c(=O)n(C)c(=O)n(C)c3nc12,/,/,/,/,-22%
CCOC(=O)C1(CCCc2ccccc2)CCN(Cc2cnc(C)s2)CC1,-23,11,0,-91*,0%
Cc1ccc(NS(=O)(=O)c2ccccc2)c2c1CC(C)(C)O2,49,-18,-46*,32,-15%
Cn1cc(CNCCCn2ncc3ccccc32)c(-c2ccccc2F)n1,-97*,4,-2,14,-20%
CN(C)c1ccc2c3c(cccc13)C(=O)N(c1ccccc1)C2=O,/,/,0,/,/
CCc1ccc(S(=O)(=O)/N=C2\C=C(Nc3cccc(C(=O)O)c3)C(=O)c3ccccc32)cc1,0,3,-44*,-1,5.6µM*
O=C(NCCc1ccccc1)C(c1ccccc1)N(C(=O)c1csnn1)C1CC1 (configuration not stated),11,-10,-2,-6,?
COc1ccc(OC)c(C(=O)NC(CC(N)=O)c2ccc(NCC3CC3)c([N+](=O)[O-])c2)c1 (configuration not stated),-121*,6,5,1,-23%
CN(C(=O)CSc1nnc(-c2ccc([N+](=O)[O-])cc2)o1)c1ccccc1,/,/,/,/,-3%
Cc1cccc(NC(=O)NNC(=O)c2cc3occc3[nH]2)c1C,-449*,36,/,-14,-12%
CCOc1ccc(Nc2ncnc3c2nc2n3CCCC2)cc1,/,/,/,/,-17%
Cc1ccc2[nH]c(C)c(CC(=O)O)c2c1,15,-9,-40*,0,-3%
CCNS(=O)(=O)c1ccc(Br)c(OC)c1,-93*,14,5,-29,-13%
OCCCCCNc1ncnc2ccccc12,-4,5,-1,6,-22%
Nc1nc(CN2CCN(c3ccccc3F)CC2)nc(Nc2ccccc2)n1,-27,4,-1,25,-7%
O=C1Nc2c(Cl)cc(Cl)cc2C1=O,-3,-11,/,0,28µM*
CCN(CC)C(=O)Cn1cc(SCC(=O)Nc2cccc(F)c2)c2ccccc21,/,/,/,/,-10%
O=c1[nH]c(=O)n(Cc2ccco2)c2c1C(C(F)(F)F)(C(F)(F)F)N=C(CCC1CCCCC1)N2,/,-6,/,-2,-11%
SMILES,KCNH2 3.1 inh,Giardia killer,Coupling enz,KCNH2 WT inh,USP1-UAF1 inh
COCCNC(=O)CSc1nc2ccc(N3CCOCC3)cc2c(=O)n1CCc1ccccc1,11,17,-44*,11,-6%
CC(C)C(=O)c1ccc(O)c(O)c1,-85*,1,-7,2,-2%
Brc1cccc(CNc2nc3ccccc3n2CCN2CCCCC2)c1,6,-12,-2,-2,-17%
Cc1ccccc1CNC(=O)C(C)N(c1ccccc1)S(C)(=O)=O (configuration not stated),/,/,/,/,-29%
COc1ccc(CNC(=O)CNC(C)c2ccc(F)cc2)cc1 (configuration not stated),-2,19,3,-4,-18%
Cc1ccc(S(=O)(=O)/N=C2\C=C(NS(=O)(=O)c3ccccc3)C(=O)c3ccccc32)cc1,-6,-1,/,-4,18µM*
CCOC(=O)c1sc(/N=C/c2c(O)ccc3ccccc23)cc1C,1,4,-34*,-2,-17%
Cc1cc(C)nc(NC(=O)c2ccc([N+](=O)[O-])o2)n1,21,?,-7,2,-21%
COc1ccc2c(C#N)c3ccccn3c2c1,7,2,-37*,3,-21%
Cc1cc(N2CCN(c3ccccc3F)CC2)nc2cc(O)ccc12,-21,0,0,8,-24%
O=C(NN=C1CCCC1)c1ccc(O)cc1,-4,-2,2,-11,-16%
CCn1c(=O)n(CC)c2cc(N3CCCCC3)c(NC(=O)Nc3cc(C)cc(C)c3)cc21,/,/,/,/,-25%
OC[C@@H]1CCC[C@@H](n2cnc3c(=S)nc[nH]c32)O1,/,-15,/,/,/
O=C(NC(=S)N1CCN(c2ccc([N+](=O)[O-])cc2Cl)CC1)c1ccco1,-73*,-14,-3,-29,-17%
c1ccc2c(C3=NNC(=NC4CCCCC4)SC3)c[nH]c2c1,-86*,6,3,4,-29%
CSc1nnc(-c2ccco2)c(-c2ccco2)n1,-3,6,-34*,-1,-22%
CCOc1ccc(NC(=O)CN(C)C(=O)c2ccc3c(c2)S(=O)(=O)N=C2CCCCCN23)cc1OCC,26,11,/,-2,-17%
CCOC(=O)c1c(/N=C/C2C(=O)CC(C)(C)CC2=O)sc2c1CCCC2,20,-4,1,-9,-18%
NS(=O)(=O)c1ccc(N2CCN(CCOc3ccc(Cl)cc3)CC2)nc1,-95*,-9,2,3,-8%
O=C(c1ccoc1)N1CCCC(CO)(CCCc2ccccc2)C1 (configuration not stated),-155*,0,/,-16,-14%
CC(NC(=O)c1ccco1)C(=O)O (configuration not stated),-116*,-22,/,-5,5%
C=CCc1ccc(OCC(O)CN2CCC(Cc3ccccc3)CC2)c(OC)c1 (configuration not stated),-86*,-1,-1,-31,-1%
CCOC(=O)C1(CCc2ccccc2)CCN(Cc2ccn[nH]2)CC1,?,-17,2,9,-11%
COc1ccc(C2CC(O)(c3ccccc3)Oc3cc(C)c(Cl)c(C)c32)cc1 (configuration not stated),/,0,-2,/,/

# Screening results deposited in PubChem by National Center for Advancing Translational Sciences (NCATS).
